# According to PubChem BioAssay AID743286 (National Center for Advancing Translational Sciences (NCATS), 2014):
# In all, about 1,100 compounds went through this assay and about 340 (31%) were called active. About 40% were inconclusive and are not listed. Calls follow the shape of the dose curve; as a rule, active = well fitted inhibition curve with a large enough effect; inconclusive = small, poorly fitted or top-dose-only effect; inactive = flat fitted curve, though single readings scatter. Only a sample is shown. Where a call stands in place of a potency, no number is given.
# Target: Phosphatidylinositol 5-phosphate 4-kinase type-2 alpha (Homo sapiens) (UniProt P48426)
# Assay: qHTS for Inhibitors of PI5P4K: Confirmation in Primary Assay; also: nearly all actives have a fitted effect of over 65% in size
# Conditions: PI5P4Kalpha enzyme, ADP-Glo luminescence, 60 min; series mostly up to 76.9 µM
# From the text: In addition to finding PI5P, we discovered the type II phosphatidylinositol 5-phosphate 4-kinase (PI5P4K) family (alpha, beta, gamma isoforms) that catalyze the conversion of PI5P to PI(4,5)P2. Alternatively, PI(4,5)P2 can also be synthesized through phosphatidylinositol-4-phosphate (PI4P) by the type I phosphatidylinositol 4-phosphate 5-kinases (PI4P5K). These PI5P4K enzymes therefore represent one way by which cells can regulate endogenous PI5P levels and play important roles in insulin signaling and in stress responses. […] A qHTS PI5P4K-alpha ADP-Glo assay was developed to identify specific modulators of human PI5P4K, phosphatidylinositol-5-phosphate 4-kinase (Type II PIPK). This assay was screened against the MLSMR containing ~400,000 small molecules (PubChem AID 652105). To confirm that the hits were not interacting with the detection enzyme system, a 1536-well counterscreen against the ADP-Glo kit (Promega) was utilized, as described in Davis et al., 2013 [1]. Davis et al., PLoS One. 2013;8(1):e54127. NIH Chemical Genomics Center [NCGC] NIH Molecular Libraries Probe Centers Network [MLPCN] MLPCN Grant: MH096575 Assay Submitter (PI): Atsuo Sasaki, Beth Israel Deaconess Medical Center
# 2 microL of PI5P4Kalpha/substrate buffer (columns 1-2, 5-48) are dispensed into Greiner white solid bottom 1536-well assay plates; column 3 receives only PI5P4Kalpha buffer as 0x substrate controls; column 4 receives only substrate buffer as 0x PI5P4Kalpha controls. Final assay buffer consists of 0.038 M HEPES pH 7.4, 0.28 mM EGTA, 0.1% CHAPS, and 5% DMSO (final concentration). Compounds are then transferred via Kalypsys pin tool equipped with 1536-pin array (10 nL slotted pins, V&P Scientific, San Diego, CA). Following addition of compound, 1 microL of ATP (5 microM final concentration, all columns) is added to initiate the reaction. ATP is diluted in an assay buffer consisting of 0.02 M HEPES pH 7.4, 60 mM MgCl2, 15 microM ATP, and 0.1% CHAPS. The plates are then incubated at room temperature for 60 minutes. ADP-Glo reagent 1 is added (2 microL) and plates incubated for 45 minutes, before ADP-Glo reagent 2 (4 microL) is added and plates incubated for 30 minutes. They are then transferred to a ViewLux high-throughput CCD imager (PerkinElmer) wherein single end-point measurements of luminescence are acquired using a clear filter.
# Potency is read from the fitted curve at half-maximal effect.
# Sequence of Phosphatidylinositol 5-phosphate 4-kinase type-2 alpha (Homo sapiens) (P48426 whole entry, looked up): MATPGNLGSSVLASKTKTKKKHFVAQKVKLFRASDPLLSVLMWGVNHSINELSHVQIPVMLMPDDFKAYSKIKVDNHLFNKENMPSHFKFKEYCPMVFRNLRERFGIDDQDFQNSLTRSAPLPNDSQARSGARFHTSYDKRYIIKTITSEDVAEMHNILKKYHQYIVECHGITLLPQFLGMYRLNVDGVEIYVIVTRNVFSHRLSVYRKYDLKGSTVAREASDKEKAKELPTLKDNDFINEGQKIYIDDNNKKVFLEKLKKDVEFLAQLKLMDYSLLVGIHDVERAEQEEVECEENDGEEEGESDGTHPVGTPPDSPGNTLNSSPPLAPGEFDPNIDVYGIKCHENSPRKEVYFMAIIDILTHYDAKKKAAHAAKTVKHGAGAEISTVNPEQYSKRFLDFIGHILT
row,Structure (SMILES),Potency
1,O=C(CSc1nc2c(cnn2-c2cccc(Cl)c2)c(=O)[nH]1)NCC1CCCO1 (configuration not stated),inactive
2,Cc1ccc([N+](=O)[O-])cc1Nc1nc(N2CCOCC2)nc(N2CCOCC2)n1,inactive
3,Cn1c(=O)c2[nH]c(-c3ccc(S(=O)(=O)O)cc3)nc2n(C)c1=O,12.6 µM (active)
4,O=C(Nc1ccccc1Cl)c1ccc2nccnc2c1,inactive
5,Cc1ccc(NC(=O)Nc2cccs2)cc1,inactive
6,Cc1cnc(NC(=O)CSc2c(Cl)cccc2Cl)s1,inactive
7,O=C(NCc1ccco1)c1ccc([N+](=O)[O-])o1,31.6 µM (active)
8,Cc1cc(C(=O)OCC(=O)Nc2c(F)cccc2F)c(C)n1-c1ccccc1,inactive
9,CSc1ncccc1C(=O)Nc1ccc(OC(F)(F)F)cc1,inactive
10,COc1ccc(C2=NCCn3nc4cc(OC)ccc4c32)cc1,inactive
11,Nc1sc2c(c1C(=O)c1ccccc1)CCCC2,inactive
12,CC(=O)c1ccc(NC(=O)c2noc3c2CCC3)cc1,35.5 µM (active)
13,CCC(=O)Oc1ccc(C(=O)Nc2c[nH]c(=O)[nH]c2=O)cc1,inactive
14,Cc1cccc2cc(CN(Cc3cccnc3)C(=S)NCCCN(C)C)c(=O)[nH]c12,inactive
15,COCCNC(=O)C(c1ccc(Cl)cc1)N(Cc1ccco1)C(=O)CCC(=O)Nc1ccccn1 (configuration not stated),inactive
16,O=C(NCc1ccco1)c1c2c(nc3ccccc13)CCC2,10 µM (active)
17,CC(C)OC(=O)c1c(NS(=O)(=O)c2ccccc2)sc2c1CCCC2,inactive
18,O=C(COc1ccc([N+](=O)[O-])cc1)Nc1cccnc1,inactive
19,CCn1cc(C(=O)N2CCN(c3cccc(C)c3C)CC2)c(=O)c2ccc(C)nc21,inactive
20,Cc1nc(CS(=O)(=O)c2ccccc2)cc(N2CCOCC2)n1,inactive
21,Cc1ccc(-c2csc(NC(=O)c3ccc(Br)cc3)c2C(=O)O)cc1,14.1 µM (active)
22,COc1ccc(-c2csc(NC(=O)c3ccccc3F)c2C(=O)O)cc1,inactive
23,CC(C)(C)NC(=O)Nc1ccc(Cn2cc(C(F)(F)F)ccc2=O)cc1,inactive
24,CCC1CCCCN1C(=O)Cn1nc([N+](=O)[O-])c(Cl)c1C (configuration not stated),inactive
25,CN(Cc1cn(-c2ccccc2)nc1-c1cc2ccccc2o1)C(=O)CCC(=O)O,inactive
26,S=C(NCc1ccco1)NCc1ccco1,14.1 µM (active)
27,Cc1ccc(C)c(S(=O)(=O)Nc2ccc3oc(C)c(C(=O)O)c3c2)c1,15.8 µM (active)
